Compound activity (PubChem BioAssay)
Sampled rows, rich in hits. Any-hit rate of the full collection: about 3.8%.
TrxR1 inh-1: rat TrxR1 inhibition | O89049 | recombinant rTrxR1, NADPH fluorescence consumption, selenite substrate | Potency, µM (top dose mostly 114 µM), most hits filed as inhibitors | actives 1% (n = 390,000); further: nearly all actives have a fitted effect of over 65% in size
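Rat TrxR1 (90 nM in the dispensed reagent) was pre-reduced with 400 uM NADPH for 5 min at room temperature, then incubated with compound for 15 min. After 400 uM selenite was added, NADPH fluorescence (Ex 340/Em 450 nm) was followed for 8 min.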
TrxR1 substrate: substrates of rat thioredoxin reductase 1; AID 588456; Potency, µM (titrated, usually from 114 µM); O89049; purified TrxR1 substrate turnover, NADPH consumption readout; actives 0.01% (n = 390,000); further: nearly all actives have a fitted effect of over 50% in size
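Rat TrxR1, dispensed at 90 nM, was prereduced with 400 uM NADPH (final) for 5 min at ~22 deg C, then incubated with compound 15 min before 400 uM selenite. A first-read NADPH fluorescence drop versus no-compound background flagged substrates.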
VDR inh: inhibitors of human vitamin D receptor | Potency, µM, usual class: inhibitors | actives 0.93% (n = 400,000) | P11473 | VDR-SRC2-3 peptide fluorescence polarization, 2 h
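Fluorescence polarization assay of small-molecule disruption of VDR binding to coregulator peptide SRC2-3. Compounds and controls pin-transferred, then read after 2 h incubation at ambient room temperature.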
GLS inhibitor: inhibitors of human glutaminase (GLS); Potency, µM (top dose mostly 45.5 µM), usual class: inhibitors; GLS enzymatic activity, qHTS titration; AID 624170; actives 0.21% (n = 410,000); O94925
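Human kidney-isoform GLS in 45 mM KH2PO4 pH 8.2, 0.02% Tween-20, with compound, started with 1mM L-Glutamine (added stock). Glutamate oxidase/HRP/Amplex red coupled fluorescence read at start and after 30 min at RT.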
Sfp PPTase inh: inhibitors of Bacillus subtilis Sfp phosphopantetheinyl transferase; Biochemical Sfp PPTase activity, qHTS; Potency, µM, usual class: inhibitors; actives 3.5% (n = 310,000); AID 1490;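 further: the enzyme is Sfp with the accession as filed and its product quenches rhodamine fluorescence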
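Fluorescence-quenching assay with 15 nM Sfp, 5 uM rhodamine-CoA and 12.5 uM BHQ-2-labelled ybbR peptide in pH 7.6 Hepes/MgCl2 buffer. Enzyme was pre-incubated with compound for 15 min at room temperature. Rate was taken from the 30-min fluorescence change (525/598 nm).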
KAT2A inh: blocks human GCN5L2 histone acetyltransferase. AID 504327. Potency, µM (top dose mostly 58.9 µM), most hits filed as inhibitors. actives 0.21% (n = 390,000). GCN5L2 HAT assay, ThioGlo1 CoA-SH fluorescence. Q92830
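Preincubate 20nM GCN5L2 with compound 15 min, RT → add 50uM ThioGlo1 + 75uM H3(1-25) + 70uM acetyl-CoA → read fluorescence 0 and 20 min. Primary qHTS; fluorescent artifacts likely.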
USP1-UAF1 confirm: validation of human USP1/UAF1 inhibitors; shares compounds with VDR inh; Ub-Rhodamine cleavage, fluorescence kinetic read; Potency, µM (series often up to 56.8 µM), usual class: inhibitors; actives 50% (n = 50); AID 540327
VDR inh confirm: confirmation of human vitamin D receptor inhibitors; shares compounds with VDR inh; VDR-coactivator inhibition assay, qHTS confirmation; Potency, µM, actives largely listed as inhibitors; actives 89% (n = 840)
VDR FP fluor: blocks human VDR-coactivator binding in fluorescein assay; VDR-coactivator binding, fluorescein fluorescence polarization; shares compounds with VDR inh; Potency, µM (titrated, usually from 57.1 µM), hits mostly inhibitors; actives 48% (n = 840)
VDR bla reporter: inhibits human VDR in beta-lactamase reporter cells; Potency, µM (titrated, usually from 46.1 µM), hits mostly inhibitors; VDR beta-lactamase reporter cells, FRET ratio; cells co-treated with VDR agonist LG190178; shares compounds with VDR inh; actives 23% (n = 840); AID 602202
VDR cytotox: cytotoxic in counter-screen for VDR inhibitors; actives 18% (n = 840); shares compounds with VDR inh; cytotoxicity counter-screen, cell viability, qHTS; Potency, µM (series often up to 48.3 µM), hits mostly cytotoxic; further: nearly all actives have a fitted effect of over 75% in size
GR inh: inhibits human glutathione reductase in TrxR1 counterassay; shares compounds with TrxR1 inh-1; purified GR, DTNB reduction absorbance 405 nm kinetic; activity change, negative = inhibition, % at 57.1 µM; 55 tested, under 10 active; AID 652020
TrxR1 inh-2: rat TrxR1 inhibition, primary screen retest | shares compounds with TrxR1 inh-1 | recombinant TrxR1, NADPH fluorescence consumption, selenite substrate | Potency, µM, most hits filed as inhibitors | actives 50% (n = 55) | AID 652023
TrxR1 insulin MOA: TrxR1 inhibitors: insulin reduction mechanism-of-action test. shares compounds with TrxR1 inh-1. AID 652037. TrxR1 Trx-coupled insulin reduction, NADPH absorbance 340 nm. Potency, µM. actives 20% (n = 55);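 active means compounds with a measured potency under 100 micromolar; inconclusive means filed, but no rule given; inactive means potency at or above that, or unmeasurable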
TrxR1 inh-3: blocks rat TrxR1 reduction of DTNB. purified TrxR1, DTNB reduction, A412. shares compounds with TrxR1 inh-1. actives 90% (n = 55). Potency, µM. AID 652256;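 active means a half-inhibiting concentration could be measured and was below 100 µM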
Hits are given with their value; 0 = inactive; ? = inconclusive; - = no result given; ! = not active in a repeat. Unless noted, the call rests on the fitted dose curve; in most records, active means well fitted curve in the direction sought with a large enough effect; inconclusive means small, poorly fitted or top-dose-only effect, or another doubt; inactive means no such curve, though single readings can be large; an effect the other way counts as inactive or inconclusive.

SMILES	TrxR1 inh-1	TrxR1 substrate	VDR inh	GLS inhibitor	Sfp PPTase inh	KAT2A inh	VDR inh confirm	VDR FP fluor	VDR bla reporter	VDR cytotox	others
CC1=C[C@@H]2c3cccc4[nH]cc(c34)C[C@H]2N(C)C1	2.51µM	0	50.1µM!	?	0	0	-	-	-	-	GR inh=0;TrxR1 inh-2=?;TrxR1 insulin MOA=49µM;TrxR1 inh-3=2.16µM
C[C@]12CCC(=O)CC1CCC1C2CC[C@]2(C)C(OC(=O)CCC(=O)O)CCC12 (some centres not stated)	0	0	0	0	0	0	-	-	-	-
COc1ccc(/C=C2/C(=O)NC(=S)N(C3CC3)C2=O)cc1CN1C(=O)c2ccccc2C1=O	?	0	44.7µM	?	25.1µM	0	10.6	7.94µM	0	?
COc1ccc(-n2c(O)c(C(C)=NCCCn3ccnc3)c(=O)[nH]c2=O)cc1	0	0	0	0	0	0	-	-	-	-
O=C1NC(=O)N(CCC2=CCCCC2)C(=O)/C1=C\c1cccs1	7.08µM	0	44.7µM	0	50.1µM	0	8.44	?	0	0
O=C1NC(=O)N(CCc2ccc(F)cc2)C(=O)/C1=C/c1cccs1	?	0	17.8µM	0	25.1µM	0	9.47	?	0	0
C[C@]12CCC3C(CC[C@]4(O)C[C@@H](O)CC[C@]34C=O)[C@@]1(O)CC[C@@H]2C1=CC(=O)OC1 (some centres not stated)	-	-	0	-	0	0	-	-	-	-
NC(Cc1cc(O)c(O)cc1O)C(=O)O (configuration not stated)	10.6µM	0	44.7µM	-	-	0.631µM	-	-	-	-	USP1-UAF1 confirm=11.8µM
Cc1ccc(CC(=O)N2CCN(C)CC2)cc1	0	0	0	0	0	0	-	-	-	-
NC(N)=Nc1ccc2[nH]c3c(c2c1)C[C@@]1(O)[C@H]2Cc4ccc(O)c5c4[C@@]1(CCN2CC1CC1)[C@H]3O5	26.7µM	0	35.5µM	0	-	3.55µM	-	-	-	-	USP1-UAF1 confirm=?
COc1cccc(C2CCN(C)C2)c1 (configuration not stated)	-	-	-	0	-	-	-	-	-	-
O=C1NC(=O)C(=Cc2ccccc2OCCOc2ccc([N+](=O)[O-])cc2)C(=O)N1	?	0	44.7µM	0	50.1µM	0	26.7	10µM	0	?
Cn1cccc1/C=C1\C(=O)NC(=O)N(CCC2=CCCCC2)C1=O	0	0	0	0	0	0	-	-	-	-
CCCCn1c(O)c(C(CC)=Nc2ccc(OCC)cc2)c(=O)[nH]c1=O	0	0	0	0	0	0	-	-	-	-
Cc1ccc(C)c(NP(=O)(Oc2ccccc2)Oc2ccccc2)c1	0	0	0	0	0	0	-	-	-	-
